# Measurements: PubChem BioAssay (Tox21)
# Where “and” joins values, the source holds several entries; their conditions need not be identical. Equal entries are not always repeated. Records with an inconclusive call do not appear. A call without a number means that no potency is given here. Some compounds were tested as several samples or in several runs, with calls that do not always agree. Calls of active or inactive are those of the source. Unless noted, calls come from the whole dose curve; as a rule, active = well fitted curve in the direction sought with a large enough effect in the repeat runs; inconclusive = weak or mixed curves; inactive = no such curve, though single readings can be large; an effect the other way counts as inactive or inconclusive.
# Experiments:
# [1] = qHTS assay to identify small molecule antagonists of the glucocorticoid receptor (GR) signaling pathway - cell viability counter screen (AID 720693); conditions: GR-bla HeLa viability, CellTiter-Glo luminescence, 18 h, with 5 nM dexamethasone present; series mostly up to 58.5 µM; note: nearly all actives have a fitted effect of over 55% in size; note: potency is the fitted concentration of half-maximal effect
# [2] = qHTS assay for identifying genotoxic compounds that show differential cytotoxicity against isogenic chicken DT40 cell lines with known DNA damage response pathways - wild type cell line (AID 743012); conditions: DT40 wild type chicken cells viability, CellTiter-Glo, 40 h; series mostly up to 68.4 µM; note: nearly all actives have a fitted effect of over 60% in size; note: potency is the fitted concentration of half-maximal effect
# Procedure, shortened: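 Luminescent ATP viability signal (CellTiter-Glo, 30 min RT) recorded after wild type DT40 cells were incubated with compounds for 40 h at 37 C/5% CO2.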
# [3] = qHTS assay for identifying genotoxic compounds that show differential cytotoxicity against isogenic chicken DT40 cell lines with known DNA damage response pathways - Rev3 mutant cell line (AID 743014); conditions: chicken DT40 Rev3-/- viability, CellTiter-Glo, 40 h; series mostly up to 68.4 µM; note: nearly all actives have a fitted effect of over 55% in size; note: potency is the fitted concentration of half-maximal effect
# [4] = qHTS assay for identifying genotoxic compounds that show differential cytotoxicity against isogenic chicken DT40 cell lines with known DNA damage response pathways - Rad54/Ku70 mutant cell line (AID 743015); conditions: DT40 Rad54/Ku70 mutant viability, CellTiter-Glo, 40 h; series mostly up to 66.8 µM; note: nearly all actives have a fitted effect of over 60% in size; note: potency is the fitted concentration of half-maximal effect
# [5] = qHTS assay to identify small molecule antagonists of the androgen receptor (AR) signaling pathway - cell viability counter screen (AID 743033; note: nearly all actives have a fitted effect of over 45% in size; note: potency is the fitted concentration of half-maximal effect); conditions: AR-bla HEK293 viability, CellTiter-Glo luminescence, 16 h; series mostly up to 58.5 µM
# [6] = qHTS assay to identify small molecule antagonists of the androgen receptor (AR) signaling pathway using the MDA cell line - cell viability counter screen (AID 743041; note: nearly all actives have a fitted effect of over 45% in size; note: potency is the fitted concentration of half-maximal effect); conditions: MDA-kb2 viability, CellTiter-Fluor, 16 h, cells co-treated with R1881 androgen agonist; series mostly up to 70.3 µM
# Procedure, shortened: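 Compound exposure lasted 16 h at 37C in MDA-kb2 AR-luc cells stimulated with R1881. Protease-based CellTiter-Fluor reagent was applied for the final 30 min and fluorescence measured.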
# [7] = biological target: Androgen receptor (Homo sapiens) (UniProt P10275); assay: qHTS assay to identify small molecule antagonists of the androgen receptor (AR) signaling pathway (AID 743035; active = well fitted inhibition curve with a large enough effect in the signal ratio in the repeat runs, not every such curve was filed as active; the % refers to the signal ratio; note: potency is the fitted concentration of half-maximal effect); conditions: HEK293 AR-UAS-bla, R1881-stimulated, beta-lactamase FRET, 16 h; series mostly up to 58.5 µM
# Procedure, shortened: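 Quantitative HTS of the Tox21 10K library used HEK293 AR-UAS-bla cells stimulated with R1881 alongside compound for 16 h at 37C, followed by beta-lactamase FRET detection (LiveBLAzer B/G, 2 h, RT).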
# [8] = biological target: Androgen receptor (Homo sapiens) (UniProt P10275); assay: qHTS assay to identify small molecule agonists of the androgen receptor (AR) signaling pathway (AID 743036; active = well fitted activation curve with a large enough effect in the signal ratio in the repeat runs, with a control signal flat, not every such curve was filed as active; the % refers to the signal ratio); conditions: HEK293 AR-UAS-bla GripTite, beta-lactamase FRET ratio, 16 h; series mostly up to 62.4 µM
# Procedure, shortened: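 Screening used 2,000 AR-bla HEK293 cells per well, treated 16 h at 37C with test compounds in DMSO alongside positive and DMSO-only controls; beta-lactamase activity was then read by LiveBLAzer B/G FRET fluorescence after 2 h at room temperature.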
# [9] = biological target: Androgen receptor (Homo sapiens) (UniProt P10275); assay: qHTS assay to identify small molecule agonists of the androgen receptor (AR) signaling pathway using the MDA cell line (AID 743040; note: nearly all actives have a fitted effect of over 20% in size); conditions: MDA-kb2 AR-luc cells, MMTV luciferase, 16 h; series mostly up to 70.3 µM
# Procedure, shortened: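 Testing was done with the MDA-kb2 AR-luc line, a human breast carcinoma stably transfected with MMTV-luciferase containing AR and GR response elements. Cells were exposed 16 h at 37C before ONE-Glo luminescence detection.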
# [10] = biological target: Androgen receptor (Homo sapiens) (UniProt P10275); assay: qHTS assay to identify small molecule antagonists of the androgen receptor (AR) signaling pathway using the MDA cell line (AID 743042; note: nearly all actives have a fitted effect of over 55% in size; note: potency is the fitted concentration of half-maximal effect); conditions: MDA-kb2 AR-luc, MMTV luciferase, R1881 antagonist, 16 h; series mostly up to 70.3 µM
# Procedure, shortened: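 MDA-kb2 breast carcinoma cells carrying MMTV-luciferase (AR/GR responsive) were co-treated with compounds and the agonist R1881 for 16 h at 37C. Inhibition read as ONE-Glo luminescence; CellTiter-Fluor fluorescence measured in parallel for cytotoxicity.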
# Chain of Androgen receptor (Homo sapiens) (P10275 whole entry, looked up): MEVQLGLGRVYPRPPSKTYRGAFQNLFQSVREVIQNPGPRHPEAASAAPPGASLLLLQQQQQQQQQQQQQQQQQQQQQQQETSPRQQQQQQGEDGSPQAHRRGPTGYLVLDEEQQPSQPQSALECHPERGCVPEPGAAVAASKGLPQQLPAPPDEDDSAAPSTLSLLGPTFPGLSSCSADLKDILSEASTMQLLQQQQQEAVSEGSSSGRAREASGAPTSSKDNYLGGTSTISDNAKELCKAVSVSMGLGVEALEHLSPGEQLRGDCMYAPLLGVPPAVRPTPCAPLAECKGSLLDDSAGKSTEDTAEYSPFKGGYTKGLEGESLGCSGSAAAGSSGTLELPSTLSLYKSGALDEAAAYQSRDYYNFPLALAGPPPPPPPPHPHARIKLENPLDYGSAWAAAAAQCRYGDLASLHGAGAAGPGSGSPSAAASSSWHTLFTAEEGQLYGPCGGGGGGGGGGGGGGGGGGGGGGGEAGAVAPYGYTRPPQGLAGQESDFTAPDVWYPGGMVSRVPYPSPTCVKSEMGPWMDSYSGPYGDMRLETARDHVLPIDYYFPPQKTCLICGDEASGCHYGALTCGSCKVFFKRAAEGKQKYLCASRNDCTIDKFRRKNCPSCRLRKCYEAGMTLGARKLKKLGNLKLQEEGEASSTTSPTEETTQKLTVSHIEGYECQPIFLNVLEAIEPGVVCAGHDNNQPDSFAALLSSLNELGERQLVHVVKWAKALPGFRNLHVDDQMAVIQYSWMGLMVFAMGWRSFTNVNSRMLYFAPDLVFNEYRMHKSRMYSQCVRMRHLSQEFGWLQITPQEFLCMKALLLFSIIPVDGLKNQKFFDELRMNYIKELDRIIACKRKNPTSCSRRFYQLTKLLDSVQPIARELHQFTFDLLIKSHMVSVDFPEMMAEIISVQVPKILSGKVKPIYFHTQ
SMILES,Potency [1],Potency [2],Potency [3],Potency [4],Potency [5],Potency [6],Potency [7],outcome [8],Potency [9],Potency [10]
O=C(O)COc1ccc(Cl)cc1,inactive,inactive,inactive,inactive,inactive,inactive,–,–,–,–
CC(Cl)C(C)Cl (centres undefined),inactive,inactive,inactive,inactive,inactive,inactive,–,–,–,–
CN1[C@@H]2CC[C@H]1CC(OC(=O)c1cc(Cl)cc(Cl)c1)C2 (some centres undefined),inactive,3.76 µM (active),2.98 µM (active),5.96 µM (active),inactive,inactive,–,–,–,–
ClC=C(Cl)Cl,inactive,inactive,inactive,inactive,inactive,inactive,–,–,–,–
C=C(C#N)CCC#N,inactive,inactive,inactive,inactive,inactive,inactive,–,–,–,–
CC(C)(Cl)[N+](=O)[O-],inactive,inactive,inactive,inactive,inactive,inactive,–,–,–,–
CC[C@H]1C[C@H]2[C@@H]3CCC4=CC(=O)CC[C@@H]4[C@H]3CC[C@]2(C)[C@H]1O,inactive,16.8 µM (active),29.8 µM (active),21.1 µM (active),inactive,inactive,–,–,–,–
C=CC(C)=O,inactive,inactive,inactive,inactive,inactive,inactive,–,–,–,–
CCBr,inactive,inactive,inactive,inactive,inactive,inactive,–,–,–,–
O=Cc1ccc(Cl)cc1Cl,inactive,inactive,inactive,inactive,inactive,inactive,–,–,–,–
CCOc1nc(F)cc2nc(S(=O)(=O)Nc3c(Cl)cccc3Cl)nn12,inactive,inactive,inactive,inactive,inactive,inactive,–,–,–,–
NCC(CC(=O)O)c1ccc(Cl)cc1 (centres undefined),inactive,inactive,inactive,inactive,inactive,inactive,–,–,–,–
O=C=Nc1ccc(Cl)cc1,inactive,27.3 µM (active),54.5 µM (active),27.3 µM (active),inactive,inactive,–,–,–,–
CCN(C)N=O,inactive,inactive,inactive,inactive,inactive,inactive,–,–,–,–
CCCCC(CC)COP(=O)(Oc1ccccc1)Oc1ccccc1 (centres undefined),inactive,inactive,48.6 µM (active),–,inactive,inactive,inactive,inactive,inactive,inactive
COP(=S)(OC)Oc1ccc([N+](=O)[O-])cc1Cl,inactive,inactive,inactive,inactive,inactive,–,–,–,–,inactive
COP(=O)(OC)O/C(=C/Cl)c1cc(Cl)c(Cl)cc1Cl,inactive,64.6 µM (active),28.8 µM (active),64.6 µM (active),–,inactive,18.4 µM (active),inactive,–,72.4 µM (active)
COCC(C)N(C(=O)CCl)c1c(C)csc1C (centres undefined),inactive,inactive and 17.2 µM (active),inactive and 15.4 µM (active),inactive and 17.2 µM (active),inactive,inactive,–,–,–,–
Oc1ccc(Cl)c(Cl)c1Cl,inactive,inactive,inactive,inactive,–,inactive,–,–,–,–
COC(=O)C(Cl)C(=O)OC,inactive,inactive,inactive,inactive,inactive,inactive,–,–,–,–
CCC(COC(=O)c1cc(OC)c(OC)c(OC)c1)(c1ccccc1)N(C)C (centres undefined),inactive,5.96 µM (active),3.35 µM (active),6.68 µM (active),inactive,inactive,–,–,–,–

SMILES,Potency [1],Potency [2],Potency [3],Potency [4],Potency [5],Potency [6],Potency [7],outcome [8],Potency [9],Potency [10]
CC1C(=O)C[C@]2(C(C)C)C[C@H]12 (some centres undefined),inactive,inactive,inactive,inactive,inactive,inactive,–,–,–,–
Clc1cc(Cl)c(Cl)c(Cl)c1,inactive,inactive,inactive,inactive,inactive,inactive,–,–,–,–
CC1(C)[C@H](C=C(Cl)Cl)[C@@H]1C(=O)O[C@@H](C#N)c1cccc(Oc2ccccc2)c1,inactive,inactive,inactive,–,inactive,inactive,–,–,–,–
CCOc1ccc(C(C)(C)COCc2cccc(Oc3ccccc3)c2)cc1,inactive,inactive,inactive,inactive,inactive,inactive,–,–,–,–
COP(=S)(OC)Oc1cc(Cl)c(I)cc1Cl,inactive,inactive,inactive,inactive,inactive,inactive,–,–,–,inactive
COC(C)(C)CCC[C@H](C)C/C=C/C(C)=C/C(=O)OC(C)C,inactive,21.7 µM (active),24.3 µM (active),19.3 µM (active),–,–,–,inactive,–,–
CCOP(=O)(OCC)O/C(=C/Cl)c1ccc(Cl)cc1Cl,inactive,11.9 µM (active) and 15.4 µM (active),23.7 µM (active) and 27.3 µM (active),23.7 µM (active) and 27.3 µM (active),inactive,inactive,–,–,–,–
Nc1nc(=S)[nH][nH]1,inactive,inactive,48.6 µM (active),–,inactive,inactive,–,–,–,–
C=CCC1([C@H](C)CCC)C(=O)NC(=O)NC1=O,inactive,inactive,inactive,inactive,inactive,inactive,–,–,–,–
C#CCOC(C(=O)OCCN(C)C)(c1ccccc1)c1ccccc1,inactive,inactive,inactive,inactive,inactive,inactive,–,–,–,–
COc1ccc(-c2ccccc2)cc1NNC(=O)OC(C)C,inactive,63.7 µM (active),71.5 µM (active),28.4 µM (active),–,inactive,51 µM (active),–,inactive,71.5 µM (active)
C[C@@H]1CC[C@H]2[C@@H](C)C(=O)O[C@@H]3O[C@@]4(C)CC[C@@H]1[C@]32OO4,inactive,0.422 µM (active),0.473 µM (active),0.237 µM (active),–,–,1.69 µM (active),inactive,–,1.33 µM (active)
N#CCc1ccccc1,inactive,inactive,inactive,inactive,inactive,inactive,–,–,–,–
C=CC(=O)OCC(C)O (centres undefined),inactive,inactive,inactive,inactive,inactive,inactive,–,–,–,–
O=C(NC(=O)c1c(F)cccc1F)Nc1ccc(OC(F)(F)C(F)OC(F)(F)F)c(Cl)c1 (centres undefined),inactive,6.68 µM (active),4.22 µM (active),1.06 µM (active),inactive,inactive,–,–,–,–
CC(C)(C)c1cc([N+](=O)[O-])cc([N+](=O)[O-])c1O,1.09 µM (active),19.3 µM (active),21.6 µM (active),19.3 µM (active),13.8 µM (active),24.3 µM (active),–,–,–,–
Clc1ccc(C2(Cn3cncn3)CC(Br)CO2)c(Cl)c1 (centres undefined),inactive,8.58 µM (active),8.58 µM (active),12.1 µM (active),–,inactive,–,–,–,–
CNP(=O)(OC)Oc1ccc(C(C)(C)C)cc1Cl (centres undefined),inactive,13.7 µM (active),19.3 µM (active),21.7 µM (active),–,inactive,–,–,–,–
O=C(NCc1cccnc1)Nc1ccc([N+](=O)[O-])cc1,inactive,inactive,inactive,–,inactive,inactive,–,–,–,–
O=S1OC[C@@H]2[C@H](CO1)[C@]1(Cl)C(Cl)=C(Cl)[C@@]2(Cl)C1(Cl)Cl (some centres undefined),inactive,24.3 µM (active),27.3 µM (active),30.6 µM (active),–,inactive,–,inactive,–,–
CC(O)(CS(=O)(=O)c1ccc(F)cc1)C(=O)Nc1ccc(C#N)c(C(F)(F)F)c1 (centres undefined),inactive,26.6 µM (active),10.6 µM (active) and 28.3 µM (active),23.7 µM (active) and 28.3 µM (active),inactive,inactive,–,–,–,–

SMILES,Potency [1],Potency [2],Potency [3],Potency [4],Potency [5],Potency [6],Potency [7],outcome [8],Potency [9],Potency [10]
Clc1cccc(SC2CCNCC2)n1,inactive,inactive,inactive,–,inactive,–,–,–,–,–
Cn1cc[n+](C)c1 (tested in a mixture with another compound),inactive,inactive,inactive,inactive,inactive,inactive,–,–,–,–
CC(C)N(C(=O)COc1nnc(C(F)(F)F)s1)c1ccc(F)cc1,inactive,15.4 µM (active),13.7 µM (active),15.4 µM (active),–,inactive,–,–,–,–
CCCC(=O)Cl,inactive,inactive,–,inactive,inactive,inactive,–,–,–,–
ClCC(Br)CBr (centres undefined),inactive,–,inactive,inactive,inactive,inactive,–,–,–,–
O=C1C(Cl)C(CCl)CN1c1cccc(C(F)(F)F)c1 (centres undefined),inactive,–,inactive,inactive,inactive,inactive,24.5 µM (active),inactive,inactive,inactive
CC(=O)NC1CCSC1=O (centres undefined),inactive,–,inactive,inactive,inactive,inactive,inactive,inactive,–,inactive
Cc1ccccc1CCl,inactive,inactive,–,inactive,inactive,inactive,–,–,–,–
c1ccoc1,inactive,inactive,–,inactive,inactive,inactive,–,–,–,–
CCC(C)(NC(=O)c1cc(Cl)c(C)c(Cl)c1)C(=O)CCl (centres undefined),43.9 µM (active),–,12.3 µM (active),9.75 µM (active),24.7 µM (active),–,–,–,–,–
COP(=S)(Oc1cc(Cl)c(Br)cc1Cl)c1ccccc1 (centres undefined),inactive,inactive,inactive,–,inactive,inactive,–,–,–,inactive
CC(=O)[C@H]1CC[C@H]2[C@@H]3CC[C@H]4C[C@](C)(O)CC[C@]4(C)[C@H]3CC[C@]12C,inactive,inactive,–,inactive,inactive,inactive,–,–,–,–
CC(C)N(CCC(C(N)=O)(c1ccccc1)c1ccccn1)C(C)C (centres undefined),inactive,inactive,–,inactive,inactive,inactive,–,–,–,–
NNC(=O)c1cccnc1,inactive,inactive,–,inactive,inactive,inactive,–,–,–,–
CCOP(=S)(OCC)Oc1nc(Cl)c(Cl)cc1Cl,inactive,–,inactive,inactive,inactive,inactive,–,inactive,inactive,inactive
C=CC(=O)OC(C)(C)C,inactive,–,inactive,inactive,inactive,inactive,–,–,–,–
CCCCCCCCCC(=O)O[C@H]1CC[C@H]2[C@@H]3CCC4=CC(=O)CC[C@@H]4[C@H]3CC[C@]12C,inactive,inactive,–,inactive,inactive,inactive,–,–,–,–
BrCCCCBr,inactive,–,inactive,inactive,inactive,inactive,–,–,–,–
NS(=O)(=O)C(F)(F)C(F)(F)C(F)(F)C(F)(F)C(F)(F)C(F)(F)C(F)(F)C(F)(F)F,54.9 µM (active),54.5 µM (active),34.4 µM (active),–,inactive,–,–,–,–,68.6 µM (active)
Nc1ccc(N=Nc2ccc(-c3ccc(N=Nc4c(S(=O)(=O)O)cc5cc(S(=O)(=O)O)c(N=Nc6ccccc6)c(O)c5c4N)cc3)cc2)c(N)c1,inactive,inactive,–,inactive,inactive,inactive,–,–,–,–
